GLP-1R inv ag – acts as inverse agonist at human GLP-1 receptor; HEK293 GLP-1R CRE-luciferase, luminescence, 24 h; GLP-1R form is constitutively active; AID 624417; hit rate 1.6% among 410,000; Potency, µM (top dose mostly 38.3 µM), most hits filed as inhibitors; note: nearly all actives have a fitted effect of over 55% in size
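HEK293 cells stably co-expressing a cAMP-responsive luciferase reporter and constitutively active GLP-1R were seeded, incubated 12 h, then exposed to compounds for 24 h at 37 C. Luminescence was read 12 min after detection reagent; inverse agonists lower signal.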
PTHR1 agonist – activates the human parathyroid hormone receptor PTHR1. Q03431. HEK293 GP2 PTHR1 cells, GloSensor cAMP luminescence, 1 h. Potency, µM (doses to about 115 µM), actives largely listed as activators. hit rate 0.075% among 410,000; note: nearly all actives have a fitted effect of over 55% in size
Target sequence (Q03431 whole entry, looked up): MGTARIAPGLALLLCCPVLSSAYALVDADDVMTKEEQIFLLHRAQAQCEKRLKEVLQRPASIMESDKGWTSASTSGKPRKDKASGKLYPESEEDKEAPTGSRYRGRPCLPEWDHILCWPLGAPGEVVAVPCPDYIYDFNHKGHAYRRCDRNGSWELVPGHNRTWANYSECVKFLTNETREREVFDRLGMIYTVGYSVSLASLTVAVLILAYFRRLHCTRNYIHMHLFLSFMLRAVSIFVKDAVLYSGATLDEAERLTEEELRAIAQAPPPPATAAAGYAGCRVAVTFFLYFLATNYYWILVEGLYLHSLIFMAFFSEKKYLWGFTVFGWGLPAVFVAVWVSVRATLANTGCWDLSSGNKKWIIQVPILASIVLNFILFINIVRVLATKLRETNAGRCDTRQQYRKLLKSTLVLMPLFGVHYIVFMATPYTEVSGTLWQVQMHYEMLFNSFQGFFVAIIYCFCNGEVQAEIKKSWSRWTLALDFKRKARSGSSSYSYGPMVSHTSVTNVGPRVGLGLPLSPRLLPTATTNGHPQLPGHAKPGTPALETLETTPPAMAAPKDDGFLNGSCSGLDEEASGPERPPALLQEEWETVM
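HEK-293-derived GP2 cells expressing PTHR1 and a GloSensor cAMP reporter, 3,000/well, plated overnight, given luciferin plus IBMX (each 0.5 mM as added) for 1 h at 37 °C, then compound for 1 h at 37 °C. Luminescence was read after 15 min at room temperature.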
GLP1R ag – GLP-1 receptor (human) agonism; P43220; HEK293 GLP-1R CRE-luciferase, luminescence, 4-6 h; cells express a hypersensitive GLP-1R form; Potency, µM (highest dose often 45.6 µM), hits mostly activators; hit rate 0.007% among 380,000; AID 624172
12-LOX inh – ALOX12 (human) lipoxygenase inhibition; purified 12hLO, xylenol orange hydroperoxide absorbance; AID 1671190; hit rate 1.1% among 580,000; Potency, µM (series often up to 108 µM), most hits filed as inhibitors
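Purified human 12hLO (150 nM final) in 25 mM Hepes, 0.01% Triton X-100, pH 7.0 was preincubated 15 min at room temperature with compound. Then 40 uM arachidonic acid was added, 30 min. Hydroperoxide was read by Fe-XO absorbance ratio 573/405 nm.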
GRP78 ERSR act – inducers of ER stress response in human glioma cells | AID 602332 | Potency, µM, actives largely listed as activators | hit rate 0.02% among 420,000 | U87-MG GRP78 promoter luciferase reporter, 16 h; note: series mostly up to about 76 µM; nearly all actives have a fitted effect of over 35% in size
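Stably transfected U87-MG glioma cells carrying a GRP78-based luciferase sensor; 16 h compound incubation. Luminescence end-point read 10 min after Bright-Glo addition at room temperature.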
GLS inh – inhibitors of human glutaminase (GLS); Potency, µM (titrated, usually from 45.5 µM), usual class: inhibitors; AID 624170; hit rate 0.21% among 410,000; GLS enzymatic activity, qHTS titration
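Human kidney-isoform GLS in 45 mM KH2PO4 pH 8.2, 0.02% Tween-20, with compound, started with 1mM L-Glutamine (added stock). Glutamate oxidase/HRP/Amplex red coupled fluorescence read at start and after 30 min at RT.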
Numbers stand for hits; 0 = inactive; ? = inconclusive; - = no result shown; ! = repeats disagree; [ ] = another dose, or the depositor's remark. This is a sample that favours compounds with a hit; in the whole collection about 2.3% have one here. Calls come from the whole dose curve; as a rule, active = well fitted curve in the direction sought with a large enough effect; inconclusive = small, poorly fitted or top-dose-only effect, or another doubt; inactive = no such curve, though single readings can be large; an effect the other way counts as inactive or inconclusive.

SMILES	GLP-1R inv ag	PTHR1 agonist	GLP1R ag	12-LOX inh	GRP78 ERSR act	GLS inh
COc1cc(OC)c(N(C)S(=O)(=O)c2cccc(C(=O)OCC(=O)c3c[nH]c4ccccc34)c2)cc1Cl	?	0	0	0	0	0
Cn1cnnc1-c1ccc(NS(=O)(=O)c2ccc3c(c2)CCC3)cc1	-	-	-	28µM	-	-
CCNC(=S)NN=C1c2ccccc2-c2ccccc21	?	0	0	35.5µM	0	?
COc1ccc(/C=C2\Oc3ccccc3C2=O)cc1	?	0	0	?	0	0
CCCN(CC(=O)Nc1ccccc1C)C(=O)c1cc2ccccc2oc1=O	0	0	0	12.6µM!	0	0
CN(Cc1ccc(F)cc1)C(=O)c1cccc(S(=O)(=O)N2CCN(c3ccc(F)cc3)CC2)c1	10µM	0	0	?	0	0
CS(=O)(=O)c1ccc2nnn(OCC(=O)Nc3ccc(Br)cc3Br)c2c1	10µM	0	0	0	0	0
COC(=O)c1sc2nc(CN(C)Cc3ccc(F)cc3)[nH]c(=O)c2c1C	-	-	-	0	-	-
CN(CCCN)C1CCCCC1	-	-	-	0	-	-
CO/N=C/c1ccc(C(=O)Oc2ccc(Cl)cc2C)cc1	-	-	-	0	-	-
Clc1ccccc1-n1ncc2c(NC3CCCC3)ncnc21	-	-	-	0	-	-
COc1ccc(Cc2c(-c3ccc(F)cc3)nc3ccc(Cl)cn23)c(C)c1	0	0	0	28µM	0	0
COc1ccc(-c2ccc(C(=O)Nc3cccc(C(F)(F)F)c3)c3occc23)c(C)c1	4.5µM	0	0	?	0	0
CNC(=S)N/N=C/c1c(C)cccc1Cl	?	0	0	?	0	0
CCOc1ccc(/C=C(/C#N)C(=O)Nc2cccc3ncccc23)cc1	-	-	-	0	-	-
O=C(CSc1nc2ccccc2s1)Nc1ccc(F)c(F)c1	-	-	-	35µM	-	-
CCOC(=O)C1=C(N)Oc2cc(O)ccc2C1c1cccc(Cl)c1 (stereo unspecified)	?	0	0	?	0	0
O=C(O)/C(=C\c1ccc(Cl)c([N+](=O)[O-])c1)c1ccc(S(=O)(=O)N2CCCCC2)s1	0	0	0	?	0	0
CCCn1nc(C(=O)N2CCN(Cc3ccccc3F)CC2)c2ccccc2c1=O	-	-	-	0	-	-
COC(=S)Nc1cccc(C(F)(F)F)c1	0	0	0	0	0	0
COc1cc(-c2n[nH]c(=S)n2-c2ccc(C)cc2)cc(OC)c1OC	0	0	0	?	0	0
COc1cc(SC)ccc1C(=O)N(CC(=O)Nc1ccccc1Br)Cc1ccco1	10µM	0	0	0	0	0
O=S(=O)(c1cc(F)ccc1F)N1CCN(Cc2ccc3c(c2)CCO3)CC1	-	-	-	0	-	-
CCOC(=O)C1=C(N)Oc2ccc(Br)cc2[C@@H]1[C@@H](C#N)C(=O)OCC	-	-	-	10µM	0	-
CCc1ccc(CNc2ccc(N3CCN(C(C)=O)CC3)cc2)cc1	0	0	0	32µM	0	0
SMILES	GLP-1R inv ag	PTHR1 agonist	GLP1R ag	12-LOX inh	GRP78 ERSR act	GLS inh
COc1ccc(N2CCN(C(=O)CSc3nnc(-c4cccnc4)n3-c3ccccc3)CC2)cc1	11.2µM	0	0	0	0	0
O=C(Nc1nn[nH]n1)c1cccc(S(=O)(=O)N2CCCCCC2)c1	-	-	-	10µM	-	-
CC/C(=N\Nc1ccnc2cc(Cl)ccc12)c1ccc(O)cc1	?	0	0	?	0	0
Cc1cccc(CSCCNC(=S)Nc2ccccc2)c1	?	0	0	?	0	0
CN(N=Cc1ccccc1)C(=S)Nc1ccccc1	0	0	0	?	0	16µM
COc1ccc(NC(=O)CC2C(=O)N(Cc3ccco3)C(=S)N2C(C)C)cc1 (stereo unspecified)	10µM	0	0	0	0	0
Cc1ccc2c(c1)C1CN(C)CCC1N2C(=O)COc1ccc(N(C)C(=O)c2ccccc2)cc1 (stereo unspecified)	?	0	0	0	0	0
CCCNc1nc(-c2ccc3[nH]c(=O)oc3c2)cs1	-	-	-	12.6µM	-	-
O=C(c1ccccc1)N1N=C(c2ccc(F)cc2)CC1c1ccc(F)cc1 (stereo unspecified)	10µM	0	0	0	0	0
CN(c1nc2ccccc2nc1Cl)S(=O)(=O)c1ccccc1	10µM	0	0	0	0	0
c1ccc(-c2cnc(Nc3ccc4c(c3)OCCO4)c3c2CCO3)cc1	-	-	-	0	-	-
Cc1c(NCc2nc(-c3ccco3)no2)cccc1-n1cnnn1	-	-	-	0	-	-
COc1ccc(OC)c(-n2c(-c3ccccc3)n[nH]c2=S)c1	0	0	0	?	0	0
C/C=C/C=C/C(=O)N1CC2(CC(c3cccc(NC(=O)/C=C/C)c3)=NO2)C[C@@H]1C(N)=O (stereo partly specified)	0	0	0	?	0	0
COc1ccc(-c2nc(C#N)c(NCC(c3cccs3)N(C)C)o2)cc1 (stereo unspecified)	-	-	-	0	-	-
CCOc1ccc(NC(=S)NCc2ccc3[nH]c(C)cc3c2)cc1	?	0	0	10µM	0	0
O=C(CCCn1c(=O)oc2ccccc21)Nc1cccc(-c2nnc3n2CCCCC3)c1	-	-	-	0	-	-
Oc1ccc(/C=N/Nc2ccnc3cc(Cl)ccc23)c(O)c1O	0	0	0	?	0	13µM
CCc1ccc(/C=C/C(=O)C2C(=O)c3ccccc3C2=O)cc1	0	0	0	?	0	0
COc1cc(NC2c3ccccc3C(=O)N2Cc2ccccc2Cl)cc(OC)c1 (stereo unspecified)	10µM	0	0	0	0	0
CCn1ncc(-c2cc(C(=O)O)c3ccccc3n2)c1C	-	-	-	0	-	-
O=C(COC(=O)C(O)c1ccccc1)NC12CC3CC(CC(C3)C1)C2 (stereo unspecified)	0	0	0	0	0	0
COc1ccc(OCCN(C)Cc2ccccc2)cc1	0	0	0	0	0	0
CCc1ccc([C@@H]2C[C@H]3CN(Cc4ccccc4OC)C(=O)[C@]34CCCN24)cc1	13µM	0	0	0	0	0
COc1cccc(CN(C)CC(=O)Nc2cccc3ccccc23)c1	0[7.66 µM]	0	0	?	0	0
SMILES	GLP-1R inv ag	PTHR1 agonist	GLP1R ag	12-LOX inh	GRP78 ERSR act	GLS inh
COC(=O)CCS(=O)(=O)c1ccc(C)c(C)c1	-	-	-	0	-	-
O=C(c1ccc(Cl)cc1)c1c[nH]c(C(=O)NNc2ccccc2)c1	2µM	0	0	?	0	0
O=C(NN=C1CCCC1)c1[nH]c2ccc(Cl)cc2c1-c1ccccc1	3.2µM	0	0	0	0	0
CC(C)N(C(=O)Cn1cnc2c1c(=O)n(C)c(=O)n2C)c1ccccc1	-	-	-	0	-	-
Cc1ccc(-c2ccc(/C=C(\C#N)c3ccccc3)o2)cc1	-	-	-	0	-	-
Cc1ccsc1C(=O)N1CCC2(CC1)CC(N(Cc1ccccc1)C1CC1)CCO2 (stereo unspecified)	-	-	-	0	-	-
CN(C)CCCN1c2ccc([N+](=O)[O-])cc2CCc2cc([N+](=O)[O-])ccc21	-	0	0	32µM	0	0
COC(=O)c1ccc(OC(=O)/C=C/c2ccco2)cc1	0	0	0	0	0	0
CCN1CCN(c2ccc(S(=O)(=O)N3CCCCC3)cc2NC(=O)C(C)Oc2ccc(F)cc2)CC1 (stereo unspecified)	?	0	0	44.7µM	0	0

Screens deposited in PubChem by National Center for Advancing Translational Sciences (NCATS).
